Measurements taken from the supplement of paper PMC9023506.
Where a name gives a salt, the structure may show the parent alone.

tested on: Danio rerio larvae (5 dpf); assay: startle response to 20-s acoustic pulses, difference vs DMSO (percentage points (treated minus DMSO)); higher = more of the behaviour than the DMSO vehicle control; conditions: 10 µM; exposure time: 3 h pre-incubation + 3 h imaging
Method: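 5-dpf wild-type zebrafish larvae were imaged in 96-well plates. They were treated with 190 Tocris FDA-approved drugs at 10 µM (1 µl/ml DMSO) for 3 h before and 3 h during imaging at 28.5 °C, 48 larvae per drug. Automated image analysis gave % time moving and optomotor responses. Values are drug group mean minus DMSO vehicle mean (n=844), in percentage points, for 10 behaviours.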

Structure (SMILES) | startle response to 20-s acoustic pulses
CCOc1nc2cccc(C(=O)O)c2n1Cc1ccc(-c2ccccc2-c2noc(=O)[nH]2)cc1 [Azilsartan] | 3.96
CCN(Cc1ccncc1)C(=O)C(CO)c1ccccc1 (stereo not given) [Tropicamide] | -8.17
COc1c(C)c2c(c(O)c1C/C=C(\C)CCC(=O)O)C(=O)OC2 [Mycophenolic acid] | 2.15
CCOc1nc2cccc(C(=O)O)c2n1Cc1ccc(-c2ccccc2-c2nnn[nH]2)cc1 [Candesartan] | 10.6
CC(C)c1nc(N(C)S(C)(=O)=O)nc(-c2ccc(F)cc2)c1/C=C/[C@@H](O)C[C@@H](O)CC(=O)O [Rosuvastatin calcium] | -3.11
O=C(O)CCCc1ccccc1 [Sodium 4-Phenylbutyrate] | -5.04
Clc1ccccc1C(c1ccccc1)(c1ccccc1)n1ccnc1 [Clotrimazole] | 4.06
CC(C)OC(=O)C(C)(C)Oc1ccc(C(=O)c2ccc(Cl)cc2)cc1 [Fenofibrate] | -3.27
C[C@H](Cc1cc2c(c(C(N)=O)c1)N(CCCO)CC2)NCCOc1ccccc1OCC(F)(F)F [Silodosin] | 2.96
COC(=O)C1=C(C)NC(C)=C(C(=O)OC(C)C)C1c1cccc2nonc12 (stereo not given) [Isradipine] | -10.3
N[C@@H]1[C@H]2CN(c3nc4c(cc3F)c(=O)c(C(=O)O)cn4-c3ccc(F)cc3F)C[C@@H]12 [Trovafloxacin mesylate] | -7.29
Brc1c(NC2=NCCN2)ccc2nccnc12 | -4.57
Cc1cc2c(s1)Nc1ccccc1N=C2N1CCN(C)CC1 [Olanzapine] | -0.064
CN(C)CCC[C@@]1(c2ccc(F)cc2)OCc2cc(C#N)ccc21 [Escitalopram oxalate] | -6.28
NS(=O)(=O)c1cc(C(=O)O)c(NCc2ccco2)cc1Cl [Furosemide] | -4.02
C=C1[C@H](CO)[C@@H](O)C[C@@H]1n1cnc2c(=O)[nH]c(N)nc21 [Entecavir] | 3.11
CCCCCCCN(CC)CCCC(O)c1ccc(NS(C)(=O)=O)cc1 (stereo not given) [Ibutilide hemifumarate] | -3.17
CCCCNc1cc(C(=O)O)cc(S(N)(=O)=O)c1Oc1ccccc1 [Bumetanide] | 3.98
COc1cc2ncnc(Nc3ccc(F)c(Cl)c3)c2cc1OCCCN1CCOCC1 [Iressa] | -2.19
CC[C@H]1OC(=O)[C@H](C)[C@@H](O[C@H]2C[C@@](C)(OC)[C@@H](O)[C@H](C)O2)[C@H](C)[C@@H](O[C@@H]2O[C@H](C)C[C@H](N(C)C)[C@H]2O)[C@](C)(O)C[C@@H](C)CN(C)[C@H](C)[C@@H](O)[C@]1(C)O [Azithromycin] | 2.64

Structure (SMILES) | startle response to 20-s acoustic pulses
Cc1cc(C2CCCCC2)n(O)c(=O)c1 [Ciclopirox] | -9.88
CN/C(=N\CCSCc1nc[nH]c1C)NC#N [Cimetidine] | 7.14
O=C1CCc2cc(OCCCCc3nnnn3C3CCCCC3)ccc2N1 [Cilostazol] | 2.19
CCCN(CCC)S(=O)(=O)c1ccc(C(=O)O)cc1 [Probenecid] | 1.66
OCc1cc(C(O)CNCCCCCCOCCCCc2ccccc2)ccc1O (stereo not given) [Salmeterol xinafoate] | -5.23
CCCCCCCCc1ccc(CCC(N)(CO)CO)cc1 | -1.81
OCCN(CCO)c1nc(N2CCCCC2)c2nc(N(CCO)CCO)nc(N3CCCCC3)c2n1 [Dipyridamole] | 6.96
C#C[C@]1(O)CC[C@H]2[C@@H]3CCC4=CC(=O)CC[C@@H]4[C@H]3CC[C@@]21CC [Levonorgestrel] | -4.51
CN1CCN(CCCN2c3ccccc3Sc3ccc(Cl)cc32)CC1 [Prochlorperazine dimaleate] | -7.34
NC(=O)c1ncn([C@@H]2O[C@H](CO)[C@@H](O)[C@H]2O)n1 [Ribavirin] | 1.75
CCCN(CCc1cccs1)[C@H]1CCc2c(O)cccc2C1 [Rotigotine hydrochloride] | -4.68
CN[C@H]1CC[C@@H](c2ccc(Cl)c(Cl)c2)c2ccccc21 [Sertraline hydrochloride] | 1.74
Cc1ccccc1C(=O)Nc1ccc(C(=O)N2CCCC(O)c3cc(Cl)ccc32)c(C)c1 (stereo not given) [Tolvaptan] | 3.71
N#Cc1ccc(C(c2ccc(C#N)cc2)n2cncn2)cc1 [Letrozole] | 5.37
CC[C@H](C)C(=O)O[C@H]1C[C@@H](C)C=C2C=C[C@H](C)[C@H](CC[C@@H]3C[C@@H](O)CC(=O)O3)[C@H]21 [Lovastatin] | -0.839
CN1CC2c3ccccc3Oc3ccc(Cl)cc3C2C1 (stereo not given) [Asenapine maleate] | -6.44
NC(=O)OCC(COC(N)=O)c1ccccc1 [Felbamate] | 2.22
CNCc1ccc(-c2[nH]c3cc(F)cc4c3c2CCNC4=O)cc1 [Rucaparib camsylate] | -4.08
C[C@H]1C[C@@H]2[C@H]([C@@H](O)C[C@@]3(C)[C@H]2CC[C@]3(O)C(=O)CO)[C@@]2(C)C=CC(=O)C=C12 [Methylprednisolone] | -0.0848
CNS(=O)(=O)Cc1ccc2[nH]cc(CCN(C)C)c2c1 [Sumatriptan succinate] | 3.19
